# Reference: PubChem BioAssay (NCATS)
# Results filed as inconclusive are left out. A call without a number means that no potency is given here. Unmarked numbers belong to inactive results. Active and inactive are the calls of the source. The call rests on the fitted dose curve; in most records, active means well fitted cell-killing curve with a large enough effect; inconclusive means small, poorly fitted or top-dose-only effect, or effect the other way; inactive means no such curve, though single readings can be large or run the other way.
# Experiments:
# [1] = Viability qHTS for spleen associated tyrosine kinase inhibitor (SYKi) naive MV4-11 cells (AID 1963823); further: nearly all actives have a fitted effect of over 40% in size
# Method in brief: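 Seeding of 500 SYKi-naive MV4-11 cells per well onto pre-dispensed compounds preceded a 72 hr incubation at 37 C. Luminescent CellTiter-Glo signal, read after 10 min at room temperature, reflected viable cells.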
# [2] = Viability qHTS for spleen associated tyrosine kinase inhibitor (SYKi) drug resistant MV4-11 cells (AID 1963824); further: nearly all actives have a fitted effect of over 35% in size
# Method in brief: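 SYK inhibitor-resistant MV4-11 AML cells, 500 per well, added to predispensed compounds and incubated 72 hr at 37 C, 5% CO2. Viability measured by CellTiter-Glo luminescence after 10 min at room temperature.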
# Potency means the concentration at half of the fitted maximal effect.
SMILES,Potency [1],Potency [2],viability (% of control) [1],"viability, % of control [2]"
Cc1cc(N2CCN(C(=O)Oc3ccc(-c4ccccc4)cn3)CC2)c2ccccc2n1,6.51 µM (active),5.8 µM (active),,
C=C(CCO[C@@H]1O[C@H](CO)[C@@H](O)[C@H](O)[C@H]1O)C(=O)O,inactive,inactive,,
CNC12CC3C[C@@](C)(C1)C[C@](C)(C3)C2,inactive,inactive,,
C/C=C(\C)C(=O)O[C@H]1[C@H](O)[C@]2(COC(C)=O)[C@H](O)C[C@]3(C)C(=CCC4[C@@]5(C)CC[C@H](O[C@@H]6O[C@H](C(=O)O)[C@@H](O[C@@H]7O[C@H](CO)[C@@H](O)[C@H](O)[C@H]7O)[C@H](O)[C@H]6O[C@@H]6O[C@H](CO)[C@@H](O)[C@H](O)[C@H]6O)[C@](C)(CO)C5CC[C@]43C)[C@@H]2CC1(C)C (some centres not stated),,,88% [at 9.25 µM],97.8% [at 9.25 µM]
O=C(O)CC(=O)OC[C@H]1O[C@@H](Oc2ccc3c(c2)OC[C@H]2c4cc5c(cc4O[C@@H]32)OCO5)[C@H](O)[C@@H](O)[C@@H]1O,inactive,inactive,,
O=C(/C=C/c1ccc(O)c(O)c1)OCc1ccccc1O[C@@H]1O[C@H](CO)[C@@H](O)[C@H](O)[C@H]1O,inactive,inactive,,
CC(=O)N[C@H](Cc1ccc(O)cc1)C(=O)N[C@H](CCCN=C(N)N)C(=O)N[C@H](Cc1ccccc1)C(N)=O,inactive,inactive,,
C[C@@H](CN1CCC(n2c(=O)[nH]c3cc(Cl)ccc32)CC1)NC(=O)c1ccc2ccccc2c1,20.6 µM (active),11.6 µM (active),,
CC(C)(C)n1nc(Cc2cccc3ccccc23)c2c(N)ncnc21,10.3 µM (active),13 µM (active),,
COc1cc(-c2ccc(O)cc2)c(OC)c(O)c1C1=CC(=O)OC1CC(=O)O (configuration not stated),inactive,inactive,,
COc1ccc2c3c1O[C@H]1C[C@@H](O)C=C[C@@]31CCN(C)C2,inactive,inactive,,
COc1cc(OC)cc(N2CCN(C(=O)Nc3nc4cc(F)ccc4nc3OC)CC2)c1,0.934 µM (active),1.05 µM (active),,
COc1cc(/C=C2\CCCN([C@@H](C)c3ccc(F)cc3)C2=O)ccc1-n1cnc(C)c1,9.2 µM (active),5.17 µM (active),,
CCC(C)C1NC(=O)C2CCCN2C(=O)C(NC(C)=O)C(C)OC(=O)C(Cc2ccc(OC)cc2)N(C)C(=O)C2CCCN2C(=O)C(C(C)C)NC1=O (configuration not stated),inactive,inactive,,
C=C(C(=O)O)C1CC(O)C2(C)CCCC(C)(O)C2C1 (configuration not stated),inactive,inactive,,
CC1(C)CC2C=C(C(=O)O)C3COC(=O)C(O)(CO)C23C1 (configuration not stated),inactive,inactive,,
CCOC(=O)[C@@H](N)Cc1ccc(-c2cc(O[C@H](c3ccc(Cl)cc3-n3ccc(C)n3)C(F)(F)F)nc(N)n2)cc1,8.33 µM (active),4.17 µM (active),,
COc1cc(C2Oc3c(OC)cc(/C=C/C(=O)OC4CC(O)(C(=O)O)CC(O)C4O)cc3C2CO)ccc1O (configuration not stated),inactive,inactive,,
CC1CCCC[C@H]2C(=O)C=C[C@H](O)[C@@H]2CC(=O)O1 (some centres not stated),0.731 µM (active),0.731 µM (active),,
N#CC(=C(/N)Sc1ccccc1N)/C(C#N)=C(/N)Sc1ccccc1N,10.3 µM (active),7.31 µM (active),,
COc1cc(-c2cc(-c3cccc(O)c3)cnc2N)cc(OC)c1OC,11.6 µM (active),9.2 µM (active),,
COc1c(CCC(=O)O)cccc1O[C@@H]1O[C@H](CO)[C@@H](O)[C@H](O)[C@H]1O,inactive,inactive,,
C[C@H]1[C@H](C)CC[C@]2(C(=O)OC3OC(CO)C(O)C(O)C3O)CC[C@]3(C(=O)O)C(=CCC4[C@@]5(C)CC[C@H](O[C@@H]6O[C@@H](C)[C@H](OC7OC(CO)C(O)C(O)C7O)[C@@H](O)[C@H]6O)C(C)(C)C5CC[C@]43C)[C@H]12 (some centres not stated),,,80.8% [at 9.25 µM],108% [at 9.25 µM]
CC(C)(O)c1ccc2c(c1)C(O)C[C@H]1[C@](C)(C(=O)O)CCC[C@]21C (some centres not stated),inactive,inactive,,
O=C1c2c(O[C@@H]3O[C@H](CO)[C@@H](O)[C@H](O)[C@H]3O)cc(O)cc2OC1(O)Cc1ccc(O)cc1 (some centres not stated),2 µM (active),3.17 µM (active),,
COC1CC(O[C@H]2CC[C@@]3(C)C(=CC[C@]4(O)C3[C@H](OC(C)=O)[C@@H](OC(=O)c3ccccc3)[C@]3(C)[C@@H](C(C)=O)CC[C@@]34O)C2)OC(C)C1OC1CC(OC)C(OC2CC(OC)C(OC3OC(C)C(OC4OC(CO)C(O)C(O)C4O)C(OC)C3O)C(C)O2)C(C)O1 (some centres not stated),,,74.5% [at 9.25 µM],66.2% [at 9.25 µM]
